# Screen size: about 69,000 compounds; about 1,000 (1.4%) showed an effect of 50% or more. Only a selection was taken, and strong results are over-represented in it overall.
# Test system: Leishmania donovani
# Test: Leishmania intramacrophage assay
# Type: functional, organism-based
# Design: scale not given: in the data most compounds retested in dose-response had high values
smiles,measurement,setting,value
CN(C)C(=O)COCC1CN(Cc2ccoc2)Cc2ncn(C)c21.O=C(O)C(F)(F)F.O=C(O)C(F)(F)F (centres undefined),Percent Effect,"30.3 µM, […]",13.81%
O=C(NCC(F)(F)C(F)F)c1cccnc1,Percent Effect,"30.3 µM, […]",3.821%
O=C(NCC(F)(F)C(F)F)c1ccncc1,Percent Effect,"30.3 µM, […]",-13.6%
O=C(NCC(F)(F)F)c1ccncc1,Percent Effect,"30.3 µM, […]",80.67%
CCC(C)N(Cc1cccnc1)Cc1ccc2c(c1)OCCO2 (centres undefined),Percent Effect,"30.3 µM, […]",27.15%
CCC(C)N(Cc1cccnc1)Cc1cc2c(cc1OC)OCO2 (centres undefined),Percent Effect,"30.3 µM, […]",16.2%
CCC(C)N(Cc1cccnc1)Cc1cc2c(cc1Cl)OCO2 (centres undefined),Percent Effect,"30.3 µM, […]",69.06%
CC(C)CN1C(=O)CC(N2CCN(c3ccc(F)cc3)CC2)C1=O (centres undefined),Percent Effect,"30.3 µM, […]",-25.93%
CC(C)NC(=O)c1nc(Cn2c(C(F)(F)F)nc3ccccc32)no1,Percent Effect,"30.3 µM, […]",55.95%
CC(C)NC(=O)c1nc(Cn2c(C(F)F)nc3ccccc32)no1,Percent Effect,"30.3 µM, […]",-22.55%
O=C(NC1CC1)c1nc(Cn2c(C(F)F)nc3ccccc32)no1,Percent Effect,"30.3 µM, […]",-15.36%
CCc1nnc2n1CCN(CC(O)c1ccc3c(c1)OCCO3)C2 (centres undefined),Percent Effect,30 µM,-7.197%
CN(C)S(=O)(=O)N1CCN(C(=O)OC(C)(C)C)CC12CCCCC2,Percent Effect,"30.3 µM, […]",5.768%
CC(C)(C)OC(=O)N1CCN(S(=O)(=O)CCCC#N)C2(CCCCC2)C1,Percent Effect,"30.3 µM, […]",52.1%
CC(C)(C)OC(=O)N1CCN(S(C)(=O)=O)C2(CCCCC2)C1,Percent Effect,"30.3 µM, […]",27.8%
CN1CCN(CC2(O)CCCN(S(=O)(=O)c3cn[nH]c3)CC2)CC1 (centres undefined),Percent Effect,"30.3 µM, […]",4.995%
Cc1ccc(CN2CCN(Cc3nccn3C)[C@H]3CS(=O)(=O)C[C@H]32)o1,Percent Effect,"30.3 µM, […]",16.96%
CCn1cc(N2Cc3nc(N4CCOCC4)ncc3C2=O)cn1,Percent Effect,"30 µM, 30.03 µM",-6.754%
Cn1cc(N2Cc3nc(N4CCOCC4)ncc3C2=O)cn1,Percent Effect,"30.3 µM, […]",59.37%
CC(C)n1cc(N2Cc3nc(N4CCOCC4)ncc3C2=O)cn1,Percent Effect,"30.3 µM, […]",32.93%
CN(C)Cc1ccc(C(N)=O)cc1NC(=O)c1cccc(C#N)c1,Percent Effect,"30.3 µM, […]",0.5381%
CC(=O)N1CCC(Cc2cccc(-c3ccnn3C)n2)CC1,Percent Effect,"30.3 µM, […]",7.143%
CN(CCNC(=O)Nc1ccn(C)n1)Cc1ccc(F)cc1,Percent Effect,"30.3 µM, […]",-20.54%
CN(CCNC(=O)Nc1cnn(C)c1)Cc1ccc(F)cc1,Percent Effect,"30.3 µM, […]",-44.73%
CN(CCNC(=O)Nc1nccs1)Cc1ccc(F)cc1,Percent Effect,"30.3 µM, […]",53.32%
CCSCc1cccc(NC2CCN(C)C2=O)c1 (centres undefined),Percent Effect,"30.3 µM, […]",-1.156%
COCCCN(C)c1cc(C(F)(F)F)nc(-c2cccnc2)n1,Percent Effect,"30.3 µM, […]",1.301%
Cl.c1ccc(-c2ccc(C3CNCCO3)nc2)cc1 (centres undefined),Percent Effect,"30 µM, 30.03 µM",21.61%
CCNC(=O)N(Cc1ccoc1)C1CCCCC1,Percent Effect,"30.3 µM, […]",-8.85%
COc1cc(CSc2nnc(N)n2C2CC2)ccc1SC,Percent Effect,"30.3 µM, […]",3.668%
CC(C)(C)c1ncc(C(=O)N2CCC(N3CCSCC3)CC2)c(O)n1,Percent Effect,"30.3 µM, […]",-1.593%
NC(=O)C(CNC(=O)Cc1ccc(F)cc1)Cc1ccc(F)cc1 (centres undefined),Percent Effect,"30 µM, 30.03 µM",16.98%
Cc1ccc(CC(=O)NCC(Cc2ccc(F)cc2)C(N)=O)cn1 (centres undefined),Percent Effect,"30.3 µM, […]",53.64%
NC(=O)C(CNC(=O)Cc1ccsc1)Cc1ccc(F)cc1 (centres undefined),Percent Effect,"30.3 µM, […]",32.76%
CSc1ncnc(NCc2cccs2)c1C#N,Percent Effect,"30.3 µM, […]",10.2%
COCCCN1Cc2cccc(NC(=O)c3ccccc3C)c2C1,Percent Effect,"30.3 µM, […]",-0.887%
O=C(NCc1ccco1)[C@H]1CC[C@@H]2[C@@H](CCN2Cc2nccs2)O1.O=C(O)C(F)(F)F,Percent Effect,"30.3 µM, […]",-4.08%
COCC[C@]1(O)CCN(Cc2nc(C(C)C)cs2)C[C@H]1C,Percent Effect,"30.3 µM, […]",-0.9404%
COCCN(Cc1sccc1C)Cc1nccn1CCOC,Percent Effect,"30.3 µM, […]",16.06%
COCCN(Cc1ccccn1)Cc1sccc1C,Percent Effect,"30.3 µM, […]",0.646%
COCCn1ccnc1CN(Cc1ccccn1)Cc1sccc1C,Percent Effect,"30.3 µM, […]",60.02%
CC(C)(C)CC(=O)Nc1cnn(-c2ccccc2S(C)(=O)=O)c1,Percent Effect,"30.3 µM, […]",13.51%
CS(=O)(=O)c1ccccc1-n1cc(NC(=O)CC2C=CCC2)cn1 (centres undefined),Percent Effect,"30.3 µM, […]",4.466%
CN(CC(=O)Nc1cnn(-c2ccccc2S(C)(=O)=O)c1)C1CC1,Percent Effect,"30.3 µM, […]",52.47%
CC(C)c1cc(=O)[nH]c(-c2ccccc2CN2CCCCCC2)n1,Percent Effect,"30.3 µM, […]",1.494%
CCCc1nc2c(c(C)c(C)n2Cc2ccccn2)c(N)c1CC,Percent Effect,"30.3 µM, […]",98.46%
CCCc1nc2c(c(C)c(C)n2Cc2ccncc2)c(N)c1CC,Percent Effect,"30.3 µM, […]",13.89%
Cc1c(C)n(Cc2ccncc2)c2nc3c(c(N)c12)CCCC3,Percent Effect,"30.3 µM, […]",9.739%
CCc1nc2c(c(C)c(C)n2Cc2cccnc2)c(N)c1C,Percent Effect,"30.3 µM, […]",13.69%
Cc1c(C)n(Cc2ccccn2)c2nc3c(c(N)c12)CCCC3,Percent Effect,"30 µM, 30.03 µM",-5.276%
CCCc1nc2c(c(C)c(C)n2Cc2cccnc2)c(N)c1CC,Percent Effect,"30.3 µM, […]",64.41%
O=C(Cc1ccon1)N1CCN(c2ccc(F)cc2Cl)CC1,Percent Effect,"30.3 µM, […]",4.988%
CNC(=O)c1cnn2c(C3CCCN3C)ccnc12 (centres undefined),Percent Effect,"30.3 µM, […]",-0.3512%
CCN1CCC2(CCN(c3ncccn3)CC2)C1=O.O=C(O)C(F)(F)F,Percent Effect,"30.3 µM, […]",-8.891%
Cc1cc(C(=O)NCC(C)C)nn1C,Percent Effect,"30.3 µM, […]",3.079%
Cc1ccc(F)c(OC2CCCN(c3cnn(C)c3)C2=O)c1 (centres undefined),Percent Effect,"30.3 µM, […]",1.572%
CN(Cc1nccn1C)S(=O)(=O)Cc1cccc(C#N)c1,Percent Effect,"30.3 µM, […]",3.121%
Cc1c[nH]c(C2CCCN(Cc3ccccc3C(=O)O)C2)n1.O=CO (centres undefined),Percent Effect,"30.3 µM, […]",-7.994%
CC(=O)N1CCCN(C(=O)NCCNc2cnccn2)CC1,Percent Effect,30 µM,10.17%
Cc1cccc(CN2C[C@@H]3OCCN(c4ccnc(N(C)C)n4)[C@@H]3C2)c1.O=C(O)C(F)(F)F,Percent Effect,"30.3 µM, […]",-2.723%
CCc1ccc(CN2C[C@@H]3OCCN(c4ccnc(N(C)C)n4)[C@@H]3C2)o1.O=C(O)C(F)(F)F,Percent Effect,"30 µM, 30.03 µM",55.16%
CN(C)c1nccc(N2CCO[C@H]3CN(Cc4nccn4C)C[C@H]32)n1.O=C(O)C(F)(F)F,Percent Effect,"30.3 µM, […]",22.89%
CCc1cc(CNC(=O)C2CCCN(C(=O)NCC(C)C)C2)[nH]n1 (centres undefined),Percent Effect,"30.3 µM, […]",-11.81%
CCn1nc2c(cc1=O)CN(Cc1coc(-c3ccccc3)n1)CC2,Percent Effect,"30.3 µM, […]",51.53%
Cc1ccc(-c2nc(CN3CCc4nn(C)c(=O)cc4C3)co2)cc1,Percent Effect,"30 µM, 30.03 µM",21.01%
Cn1nc2c(cc1=O)CN(Cc1coc(-c3ccccc3)n1)CC2,Percent Effect,"30.3 µM, […]",18.82%
Nc1cc2c(nn1)CCN(C(=O)CC1CCCCC1)C2,Percent Effect,30 µM,25.14%
CCOC(=O)C1(Cc2cccc(OC)c2)CCCN(Cc2ncc[nH]2)C1 (centres undefined),Percent Effect,"30.3 µM, […]",-0.9604%
CCOC(=O)C1(Cc2ccccc2)CCCN(Cc2nccn2CC)C1 (centres undefined),Percent Effect,"30.3 µM, […]",51.2%
CCOC(=O)C1(CCOC)CCCN(Cc2nccn2CC)C1 (centres undefined),Percent Effect,"30.3 µM, […]",-5.772%
CN(C)C(=O)CNC(=O)c1ccc(Cl)cc1F,Percent Effect,"30 µM, 30.03 µM",-10.55%
Br.O=C(CN(C1=NCCCC1)c1ccccc1)c1ccccc1,Percent Effect,"30 µM, 30.03 µM",-5.499%
Br.Cc1ccc(N(CC(=O)c2ccc(Br)cc2)C2=NCCCCC2)cc1,Percent Effect,"30 µM, 30.03 µM",57.51%
COc1ccc(CN(Cc2c[nH]cn2)CC2CCCO2)c(OC)c1.O=C(O)CC(O)(CC(=O)O)C(=O)O (centres undefined),Percent Effect,"30.3 µM, […]",20.29%
Cc1noc(C)c1CN1CCc2ncnc(-c3cccnc3)c2CC1.O=C(O)C(F)(F)F.O=C(O)C(F)(F)F,Percent Effect,"30.3 µM, […]",26.97%
Cc1cc2c(N3CCC(N(C)CCc4cnn(C)c4)CC3)ncnc2s1,Percent Effect,"30.3 µM, […]",2.228%
Cc1sc2ncnc(N3CCC(N(C)Cc4cnn(C)c4)CC3)c2c1C,Percent Effect,"30.3 µM, […]",50.06%
Cc1cc2c(N3CCC(N(C)Cc4cnn(C)c4)CC3)ncnc2s1,Percent Effect,"30.3 µM, […]",31.66%
Cc1oc(C)c(C(=O)Nc2ccccn2)c1C,Percent Effect,"30.3 µM, […]",0.1995%
Cc1cc(N2CCc3c(ncn3C)C2)n2nc(C(F)(F)F)nc2n1,Percent Effect,"30.3 µM, […]",17.99%
CC1(c2ccccc2)CCCN(Cc2cncn2C2CC2)C1 (centres undefined),Percent Effect,"30.3 µM, […]",33.62%
CC1(c2ccccc2)CCCN(Cc2cncn2C2CCCC2)C1 (centres undefined),Percent Effect,"30.3 µM, […]",95.34%
COCCn1cncc1CN1CCCC(C)(c2ccccc2)C1 (centres undefined),Percent Effect,"30.3 µM, […]",-2.364%
Cc1ccc(C2(CN(C)Cc3snnc3C)CCNCC2)nc1,Percent Effect,"30.3 µM, […]",37.33%
Cc1ccc(C2(CN(C)Cc3sccc3C)CCNCC2)nc1,Percent Effect,"30.3 µM, […]",56.47%
Cc1ccc(C2(CN(C)Cc3c(C)nn(C)c3C)CCNCC2)nc1,Percent Effect,"30.3 µM, […]",37.1%
Cc1cccc(-c2noc(CN3CCCC(Cn4cncn4)C3)n2)c1 (centres undefined),Percent Effect,"30 µM, 30.03 µM",23.08%
CC(C)c1cncnc1N1CC[C@H](N2CCOCC2)[C@H](CCCO)C1,Percent Effect,"30.3 µM, […]",26.26%
CCc1ccc(C2CC(=O)Nc3cc(OC)c(NS(C)(=O)=O)cc32)o1 (centres undefined),Percent Effect,"30.3 µM, […]",-14.18%
CCc1ccc(C2CC(=O)Nc3cc(NS(C)(=O)=O)ccc32)o1 (centres undefined),Percent Effect,"30.3 µM, […]",14.16%
CCCC(=O)Nc1cc2c(cc1OC)NC(=O)CC2c1ccc(CC)o1 (centres undefined),Percent Effect,"30.3 µM, […]",77.7%
Cc1cc(CN2CCN(Cc3cc(C#N)ccc3F)CC2)no1,Percent Effect,"30.3 µM, […]",28.56%
Cc1ccnc(OC[C@@]23CCO[C@@H]2CCN(c2ncc(F)cn2)C3)n1.O=C(O)C(F)(F)F,Percent Effect,"30.3 µM, […]",22.41%
CC(CN1CCCC1=O)NC(=O)c1cc(Cl)c2c(c1)OCO2 (centres undefined),Percent Effect,"30.3 µM, […]",-42.28%
O=C(N[C@@H]1CCNC[C@H]1O)c1ccc(F)c(F)c1,Percent Effect,"30.3 µM, […]",-28.62%
O=C(N[C@@H]1CCNC[C@H]1O)c1ccc(F)c(Cl)c1,Percent Effect,"30 µM, 30.03 µM",13.21%
O=C(N[C@@H]1CCNC[C@H]1O)c1ccc(-c2ccc(F)cc2)cc1,Percent Effect,"30.3 µM, […]",72.82%
Cc1nc(CN2CCOC(Cn3cccn3)C2)nc2ccccc12 (centres undefined),Percent Effect,30 µM,18.44%
Cc1nc(N)sc1C(=O)N1CCC(C(O)Cc2ccccc2)CC1 (centres undefined),Percent Effect,"30.3 µM, […]",8.209%
Cc1nn(C)c2nc(N3CCC(C(O)c4ccccn4)CC3)sc12 (centres undefined),Percent Effect,"30.3 µM, […]",50.06%
Cc1nn(C)c2nc(N3CCC(C(O)c4nccn4C)CC3)sc12 (centres undefined),Percent Effect,"30.3 µM, […]",-0.9674%
Cc1nn(C)c2nc(N3CCN(Cc4nccn4C)CC3)sc12,Percent Effect,"30.3 µM, […]",15.9%
Cc1nn(C)c2nc(N3CCC(C(O)Cc4ccccc4)CC3)sc12 (centres undefined),Percent Effect,"30.3 µM, […]",58.21%
Cc1ccc(N2CCC(C(O)Cc3ccccc3)CC2)nn1 (centres undefined),Percent Effect,"30.3 µM, […]",17.05%
